The structures appear in SMILES notation. Screen size: about 39,000 compounds; about 3,300 (8.5%) were called active. This excerpt belongs to a sample that is enriched for actives.

The test concerns HepG2. Description: cytotoxicity call (relative viability < 0.9). The note with it: 10 µM.
In the case of `C[C@@H]1CCCCO[C@H](CN(C)C(=O)C2CCCCC2)[C@@H](C)CN([C@H](C)CO)C(=O)c2cc(NC(=O)c3ccncc3)ccc2O1`, the cytotoxicity call is “inactive”.

Consider `C[C@H](CO)N1C[C@H](C)[C@H](CN(C)Cc2ccc(C(F)(F)F)cc2)Oc2c(NC(=O)NC3CCCCC3)cccc2C1=O`, for which the cytotoxicity call was “inactive”.

`C[C@H](CO)N1C[C@H](C)[C@H](CN(C)S(=O)(=O)c2ccc(F)cc2)OCCCC[C@H](C)Oc2ccc(NC(=O)CCC(F)(F)F)cc2C1=O`: the cytotoxicity call was “inactive”.

As to `C[C@H](CO)N1C[C@H](C)[C@@H](CN(C)C(=O)C2CCCCC2)OCCCC[C@H](C)Oc2ccc(NC(=O)Nc3ccccc3)cc2C1=O`, the cytotoxicity call is “inactive”.

As for `C[C@@H]1CCCCO[C@H](CN(C)Cc2ccc3c(c2)OCO3)[C@H](C)CN([C@@H](C)CO)C(=O)c2cc(NC(=O)C3CCCCC3)ccc2O1`, the cytotoxicity call is “active”.

As for `C[C@H]1CN([C@@H](C)CO)C(=O)Cc2cc(NC(=O)Nc3ccc(C(F)(F)F)cc3)ccc2O[C@H]1CN(C)Cc1ccc(Oc2ccccc2)cc1`, the cytotoxicity call is “active”.

With `C[C@@H]1CCCCO[C@@H](CN(C)C(=O)C2CCCCC2)[C@H](C)CN([C@H](C)CO)C(=O)c2cc(NC(=O)c3ccccc3)ccc2O1`, the cytotoxicity call was “inactive”.

With `COc1cccc(S(=O)(=O)Nc2ccc3c(c2)OC[C@@H](C)N(C(=O)Cc2cccnc2)C[C@@H](C)[C@@H](OC)CN(C)C3=O)c1`, the cytotoxicity call is “inactive”.

Consider `CN1C(=O)c2cc(NC(=O)c3ccc(C(F)(F)F)cc3)ccc2OC[C@H]2O[C@H](CC(=O)NC3Cc4ccccc4C3)CC[C@H]21`, for which the cytotoxicity call was “active”.

Regarding `O=C(CCCCCCC(=O)Nc1ccc([C@H]2C[C@H](c3ccccc3)O[C@H](c3cccc(Oc4ccccc4)c3)O2)cc1)NO`, the cytotoxicity call was “inactive”.

Consider `COc1ccc(S(=O)(=O)N(C)C[C@@H]2Oc3c(NC(=O)c4cc(C)nn4C)cccc3C(=O)N([C@@H](C)CO)C[C@H]2C)cc1`, for which the cytotoxicity call was “inactive”.

As for `C[C@@H]1CCCCO[C@H](CN(C)Cc2ccc(C(F)(F)F)cc2)[C@H](C)CN([C@H](C)CO)C(=O)c2cc(NC(=O)CCCN(C)C)ccc2O1`, the cytotoxicity call is “inactive”.

Regarding `C[C@@H]1CCCCO[C@@H](CN(C)Cc2ccc(Cl)c(Cl)c2)[C@H](C)CN([C@H](C)CO)C(=O)c2cc(N(C)C)ccc2O1`, the cytotoxicity call is “active”.

For `CO[C@@H]1CN(C)C(=O)c2cc(NC(=O)c3cc(C)on3)ccc2OC[C@@H](C)N(S(=O)(=O)c2ccccc2)C[C@H]1C`, the cytotoxicity call is “inactive”.

In the case of `C[C@H](CO)N1C[C@H](C)[C@@H](CN(C)Cc2ccc(C(F)(F)F)cc2)Oc2ccc(NC(=O)Nc3ccc(F)cc3)cc2CC1=O`, the cytotoxicity call was “active”.

Turning to `C[C@H](CO)N1C[C@H](C)[C@@H](CN(C)S(=O)(=O)c2ccc(F)cc2)Oc2ccc(NC(=O)C3CC3)cc2C1=O`, the cytotoxicity call was “inactive”.

Regarding `C[C@@H]1CN([C@H](C)CO)C(=O)c2cccc(NC(=O)Nc3ccccc3)c2O[C@@H]1CN(C)Cc1ccc(C(=O)Nc2ccccc2N)cc1`, the cytotoxicity call is “inactive”.

Consider `COc1ccccc1C#Cc1ccc2c(c1)O[C@@H](CN(C)C(C)=O)[C@@H](C)CN([C@@H](C)CO)S2(=O)=O`, for which the cytotoxicity call is “inactive”.

On to `Cc1noc(C)c1S(=O)(=O)Nc1ccc2c(c1)C(=O)N([C@@H](C)CO)C[C@H](C)[C@@H](CN(C)Cc1ccccc1)OCCCC[C@@H](C)O2`, for which the cytotoxicity call is “inactive”.

For the compound `C[C@@H]1CCCCO[C@@H](CN(C)S(=O)(=O)c2ccccc2)[C@@H](C)CN([C@@H](C)CO)C(=O)c2cc(NS(=O)(=O)c3cn(C)cn3)ccc2O1`, the cytotoxicity call was “inactive”.

Consider `Cc1cccnc1[C@@H](NC(=O)C1CCN(CCOc2ccc(Cl)cc2Cl)CC1)c1ccc(Cl)cc1`, for which the cytotoxicity call is “inactive”.

Take `CCN(CC)c1ccc(N2CC=C[C@@]34O[C@@H]5/C=C\CCCOC(=O)[C@@H]5[C@H]3C(=O)N([C@@H](C)CO)[C@@H]4C2=O)cc1`: the cytotoxicity call was “inactive”.

`CO[C@H]1CN(C)C(=O)c2ccc(NC(=O)Nc3cccc(Cl)c3)cc2OC[C@@H](C)N(C(=O)Nc2c(C)noc2C)C[C@H]1C`: the cytotoxicity call was “inactive”.

As for `C[C@@H]1CN([C@H](C)CO)C(=O)c2cc(NC(=O)Nc3ccc(F)cc3)ccc2O[C@@H]1CN(C)Cc1ccc(-c2ccccc2)cc1`, the cytotoxicity call was “active”.

As for `OCc1ncc[nH]1`, the cytotoxicity call was “inactive”.

In the case of `COc1ccc(COCC23Oc4ccccc4[C@H]([C@H]2CO[Si](C)(C)C(C)(C)C)n2c(c4ccccc4c(-c4ccccc4)c2=O)N3C)cc1`, the cytotoxicity call is “active”.

Regarding `COc1ccc(S(=O)(=O)N(C)C[C@@H]2Oc3ccc(NC(=O)Cc4ccccc4)cc3CC(=O)N([C@@H](C)CO)C[C@H]2C)cc1`, the cytotoxicity call was “inactive”.

For `COc1ccc(CN(C)C[C@@H]2OCCCC[C@@H](C)Oc3ccc(NS(=O)(=O)c4ccc(OC)cc4)cc3C(=O)N([C@@H](C)CO)C[C@H]2C)cc1`, the cytotoxicity call was “inactive”.

As to `Cc1cc(C(=O)Nc2cccc3c2O[C@@H](CN(C)S(=O)(=O)c2ccc(Cl)cc2)[C@@H](C)CN([C@@H](C)CO)C3=O)n(C)n1`, the cytotoxicity call is “inactive”.

Consider `COc1ccc2c3c([nH]c2c1)[C@@H](CO)N(C[C@]13CCN(CC1)Cc1ccccc1OC)C(=O)Nc1ccc(cc1)F`, for which the cytotoxicity call was “active”.

`OC[C@H]1O[C@@H](n2cnc3c(NCc4ccco4)ncnc32)[C@H](O)[C@@H]1O`: the cytotoxicity call was “active”.

Regarding `COc1ccc(NC(=O)Nc2cccc3c2O[C@@H](CN(C)Cc2ccc(C(=O)Nc4ccccc4N)cc2)[C@@H](C)CN([C@H](C)CO)C3=O)cc1`, the cytotoxicity call was “inactive”.

In the case of `C[C@@H]1CN([C@H](C)CO)C(=O)CCCn2cc(nn2)CO[C@@H]1CN(C)C(=O)Nc1ccccc1C(F)(F)F`, the cytotoxicity call was “active”.

For `CC(C)NC(=O)N(C)C[C@@H]1Oc2c(NC(=O)C3CCOCC3)cccc2C(=O)N([C@@H](C)CO)C[C@@H]1C`, the cytotoxicity call is “inactive”.

As for `C[C@@H]1CCCCO[C@H](CN(C)Cc2ccc(Cl)c(Cl)c2)[C@@H](C)CN([C@@H](C)CO)C(=O)c2cc(NC(=O)C3CCCCC3)ccc2O1`, the cytotoxicity call was “active”.

As for `C[C@@H]1CN([C@H](C)CO)C(=O)c2cc(NC(=O)Nc3cccc4ccccc34)ccc2O[C@@H](C)CCCCO[C@H]1CN(C)Cc1ccccc1`, the cytotoxicity call was “active”.

As to `CN(C)CCN1CCN(C)C2(CCN(S(=O)(=O)C3CC3)CC2)C1=O`, the cytotoxicity call was “inactive”.

Take `C[C@H](CO)N1C[C@H](C)[C@H](CN(C)CC2CCCCC2)OCCCC[C@H](C)Oc2ccc(NS(=O)(=O)c3ccc(Cl)cc3)cc2C1=O`: the cytotoxicity call was “active”.

In the case of `Cc1ccccc1S(=O)(=O)N1C[C@H](O)COC[C@@H]2O[C@@H](CC(=O)N3CCOCC3)CC[C@H]21`, the cytotoxicity call was “inactive”.

For `COc1ccccc1OC[C@@H](O)CO`, the cytotoxicity call is “inactive”.

Turning to `C[C@H](CO)N1C[C@H](C)[C@@H](CN(C)S(=O)(=O)c2ccc(F)cc2)OCCCC[C@H](C)Oc2ccc(NC(=O)Nc3ccc(F)cc3)cc2C1=O`, the cytotoxicity call was “inactive”.

`C[C@@H]1CN([C@@H](C)CO)S(=O)(=O)c2ccc(Br)cc2O[C@H]1CN(C)C(=O)Nc1ccc2c(c1)OCO2`: the cytotoxicity call was “inactive”.

`COc1ccc(S(=O)(=O)N(C)C[C@@H]2OCCCC[C@@H](C)Oc3ccc(NS(=O)(=O)c4ccc(Cl)cc4)cc3C(=O)N([C@@H](C)CO)C[C@H]2C)cc1`: the cytotoxicity call was “active”.

Take `C[C@@H]1CN([C@H](C)CO)C(=O)CCCn2cc(nn2)CO[C@H]1CN(C)S(=O)(=O)c1ccc(Oc2ccccc2)cc1`: the cytotoxicity call is “inactive”.

As for `C[C@@H]1CN([C@H](C)CO)C(=O)c2cccc(NC(=O)CCCCCC(=O)Nc3ccccc3N)c2O[C@H]1CN(C)Cc1ccc(-c2ccccc2)cc1`, the cytotoxicity call was “inactive”.

As for `C[C@H]1CN([C@@H](C)CO)C(=O)c2cc(C#CC3CCCCC3)cnc2O[C@@H]1CN(C)C(=O)c1ccncc1`, the cytotoxicity call is “inactive”.

On to `O=C(O)c1ccc(-n2nc(-c3ccccc3O)nc2-c2ccccc2O)cc1`, for which the cytotoxicity call was “active”.

Consider `C[C@@H]1CN([C@@H](C)CO)C(=O)c2cc(NC(=O)c3ccncc3)ccc2O[C@@H]1CN(C)Cc1ccc(Oc2ccccc2)cc1`, for which the cytotoxicity call is “inactive”.

For `C[C@H]1CN([C@@H](C)CO)C(=O)c2c(c3ccccc3n2C)-c2ccccc2CO[C@@H]1CN(C)C(=O)c1ccc(F)cc1`, the cytotoxicity call was “inactive”.

On to `C[C@@H]1CCCCO[C@@H](CN(C)C(=O)Nc2ccc3c(c2)OCO3)[C@H](C)CN([C@H](C)CO)C(=O)c2cc(NS(=O)(=O)c3ccc(Cl)cc3)ccc2O1`, for which the cytotoxicity call is “inactive”.

`Cc1ccc2c(c1)c1nc3ccccc3nc1n2Cc1ccccc1`: the cytotoxicity call is “inactive”.

For the compound `C[C@H]1CCCCO[C@H](CN(C)Cc2ccc3c(c2)OCO3)[C@@H](C)CN([C@@H](C)CO)C(=O)c2cc(NC(=O)Nc3cccc4ccccc34)ccc2O1`, the cytotoxicity call was “active”.

With `Cc1cn([C@H]2C[C@H](F)[C@@H](CO)O2)c(=O)[nH]c1=O`, the cytotoxicity call is “inactive”.

`C=CC(=O)NCCN1CCCCC1`: the cytotoxicity call was “inactive”.

As for `CCCNC(=O)Nc1ccc2c(c1)C(=O)N(C)C[C@@H](OC)[C@@H](C)CN(C(=O)C1CCOCC1)[C@@H](C)CO2`, the cytotoxicity call was “inactive”.

As for `C(=N\c1ccccc1)/c1ccccc1`, the cytotoxicity call is “inactive”.

For the compound `Cc1ccc(S(=O)(=O)Nc2ccc3c(c2)C(=O)N([C@@H](C)CO)C[C@H](C)[C@H](CN(C)CC2CCCCC2)OCCCC[C@H](C)O3)cc1`, the cytotoxicity call is “inactive”.

In the case of `C[C@H](CO)N1C[C@H](C)[C@H](CN(C)C(=O)C2CCCCC2)OCCCC[C@H](C)Oc2ccc(NS(=O)(=O)c3cccs3)cc2C1=O`, the cytotoxicity call was “inactive”.

With `C[C@H]1CN([C@@H](C)CO)C(=O)c2cc(NS(=O)(=O)c3ccc(F)cc3)ccc2O[C@@H]1CN(C)S(=O)(=O)c1cn(C)cn1`, the cytotoxicity call was “inactive”.

For `Cc1ccc(S(=O)(=O)NCC[C@H]2CC[C@H](NS(=O)(=O)c3ccccc3Cl)[C@H](CO)O2)cc1`, the cytotoxicity call was “inactive”.

As to `COc1ccc(CN(C)C[C@H]2OCCCC[C@H](C)Oc3ccc(NS(=O)(=O)c4ccc(F)cc4)cc3C(=O)N([C@@H](C)CO)C[C@@H]2C)cc1`, the cytotoxicity call is “inactive”.

In the case of `COc1ccc(NC(=O)Nc2cccc3c2O[C@@H](CN(C)Cc2ccc(Oc4ccccc4)cc2)[C@@H](C)CN([C@@H](C)CO)C3=O)cc1`, the cytotoxicity call was “active”.

As to `CC(C)(C)S(=O)N1Cc2cc(C(=O)N3CCN(Cc4ccccc4)CC3)nc(-c3cccc(C#CCC4CCCC4)c3)c2[C@H]1CCO` (some centres undefined), the cytotoxicity call is “active”.

For the compound `N[C@@H](C(=O)O)c1ccc(O)cc1`, the cytotoxicity call was “inactive”.

Values taken from the antibiotic and cytotoxicity screens of Wong et al. (2023).
